The results in this text go back to PubChem BioAssay.

SMILES strings stand for the structures. Active and inactive are the calls of the source.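 How the source made its calls, unless noted: active means inhibition at or above 50% at 10 µM; inactive means inhibition below 50%.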

Test [1] concerns the target Voltage-gated potassium channel subunit beta-2 (Rattus norvegicus) (UniProt P62483). The experiment in a line: KvBeta enzyme negative modulators, primary screen, biochemical, NADPH fluorescence (AID 622;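 active means fluorescence slope higher than the sample average by over 3 SD, cut at about -0.22 in these data, passing the limit was not always enough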;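 further: slope of raw intensity against log time taken from 70 to 1610 s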). Particulars: recombinant KvBeta, 4-cyanobenzaldehyde reduction, at 10 µM, stronger effect = higher value.
Test [2] has the same target. The experiment in a line: KvBeta positive modulators, primary screen, biochemical, NADPH fluorescence (AID 623;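 active means NADPH fluorescence slope more negative than the mean of all samples by about 3 SD, 99.7% confidence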;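 further: fluorescence intensity change per second fitted from 20 to 320 s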). Particulars: Recombinant KvBeta, NADPH fluorescence decrease slope, 10 min; at 10 µM; stronger effect = lower value.
The target of test [3] is Alpha-2C adrenergic receptor (Homo sapiens) (UniProt P18825). The experiment in a line: modulators of alpha2C/GIRK thallium flux, primary screen, cell-based, HEK293 alpha2C/GIRK1/2 (AID 624;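 active means fluorescence slope after compound addition differing from the mean of all screened samples at 99.7% confidence, in either direction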;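 further: slope of fluorescence ratio to pre-addition baseline per second over 15 to 24 s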). Particulars: thallium flux BTC fluorescence, at 10 µM, actives lie on both sides.
Sequence of Alpha-2C adrenergic receptor (Homo sapiens) (P18825 whole entry, looked up): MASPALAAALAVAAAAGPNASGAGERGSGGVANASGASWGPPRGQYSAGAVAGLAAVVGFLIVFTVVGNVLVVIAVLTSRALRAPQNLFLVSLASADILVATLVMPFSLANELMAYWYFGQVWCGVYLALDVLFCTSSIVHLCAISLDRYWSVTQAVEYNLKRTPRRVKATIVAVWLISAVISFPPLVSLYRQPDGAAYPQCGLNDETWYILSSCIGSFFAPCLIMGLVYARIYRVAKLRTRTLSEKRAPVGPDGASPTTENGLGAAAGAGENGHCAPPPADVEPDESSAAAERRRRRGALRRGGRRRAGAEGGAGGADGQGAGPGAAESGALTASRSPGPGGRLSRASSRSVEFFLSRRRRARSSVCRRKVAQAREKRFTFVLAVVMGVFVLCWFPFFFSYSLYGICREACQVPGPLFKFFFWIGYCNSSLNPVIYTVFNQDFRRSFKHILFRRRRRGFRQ
Test [4] can be described thus: inhibitors of larval lipid processing in zebrafish, primary screen, whole organism, PED6 fluorescence, gall bladder and intestine (AID 686;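 active means a full or partial loss of lipid-probe fluorescence in the fish gall bladder, intestine or both, judged by eye; inactive means no fluorescence loss, or compound toxic to the fish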;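 further: larvae 5 to 7 days old with five fish per well; signal comes from phospholipase A2 cleavage of quenched PED6 carried via bile; overnight exposure to compound and PED6 before scoring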). Particulars: Zebrafish larvae PED6 lipid processing, fluorescence scoring; screened at 20 µM (by protocol).
Test [5] is described as follows: inhibitors of Sendai virus-induced IRF3 signaling, primary screen, TLR/RLR signaling modifier project, cell-based, Sendai virus stimulus, luciferase, 10K MLSCN set (AID 602276).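 Further: firefly luciferase from ISG56 promoter only with Renilla not read in this screen; 0% = Sendai virus plus DMSO and 100% = medium plus DMSO without virus.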 Particulars: HEK293 RL24 IRF3 luciferase reporter, at 10 µM, stronger effect = higher value. On the technique in general: A reporter such as luciferase makes a cellular process visible.
The nature of test [6]: inhibitors of poly I:C-induced TLR3 signaling, primary screen, cell-based, poly I:C stimulus, luciferase, 10K MLSCN set (AID 602277;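 active means inhibition of the reporter signal at or above 50%; inactive means inhibition below 50%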). Particulars: HEK293-TLR3 RL24 IRF3 luciferase reporter, at 10 µM, stronger effect = higher value.
The nature of test [7]: inhibitors of mutant huntingtin aggregation, primary screen, imaging, exon1htt(103Q)mCFP cells, high-content imaging (AID 483;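 active means visual image review flags a hit and inhibition of aggregation exceeds 20%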;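 further: compound exposure lasted 3 days before fixation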;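 on nuclei count: percent of the per-plate median nuclei count of sample wells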). Particulars: exon1htt(103Q)mCFP cell line, aggregate imaging, at 2 µM; inhibition of aggregation: stronger effect = higher value; nuclei count: measured here: cell count, toxicity.
Test [8] is described as follows: inhibitors of E-selectin induction by TNFa, primary screen, imaging, HUVEC, immunofluorescence, MLSMR starter and 10KST1 sets (AID 487;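 active means visually confirmed hit in the image check and inhibition above 20%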;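 on inhibition: signal is fraction of cell area covered by stained E-selectin grains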;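 on nuclei count: 100% = median nuclei count of all wells on the same plate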). Particulars: HUVEC TNFalpha-induced E-selectin immunofluorescence imaging, at 2 µM; inhibition: stronger effect = higher value; nuclei count: measured here: cell number, toxicity.
Test [9] has as its target Muscarinic acetylcholine receptor M4 (Homo sapiens) (UniProt P08173). The experiment in a line: compounds altering M4/GIRK thallium flux, either direction, primary screen, M4 allosteric agonist project, cell-based, HEK293 M4/GIRK, BTC-AM (AID 625;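 active means fluorescence slope after compound addition differing from the mean of all tested samples at 99.7% confidence, mostly higher but some lower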;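 further: thallium influx through GIRK channels coupled to M4 in HEK293 cells with BTC-AM dye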). Particulars: at 10 µM, actives lie on both sides.
Test [10] in a line: DUSP6 inhibitors restoring Erk phosphorylation by chemical complementation, primary imaging in DUSP6-transfected HeLa (AID 609;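 active means compounds giving at least 50% inhibition in the cell-based MKP-3 phosphatase rescue imaging test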;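 on inhibition: phospho-Erk level distribution per well compared with pooled transfected vehicle control wells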). Particulars: HeLa MKP-3 transfected, phospho-Erk imaging KS statistic, at 10 µM, cells stimulated with TPA for 15 min.
Test [11] has as its target Dual specificity protein phosphatase 6 (Homo sapiens) (UniProt Q16828). The description is as above. Particulars: HeLa MKP-3 transfected, phospho-Erk imaging KS statistic; at 10 µM; stronger effect = higher value; cells stimulated with TPA for 15 min.

In general, inhibition refers to the drop in the measured response relative to a control, in per cent.

Sequence of Voltage-gated potassium channel subunit beta-2 (Rattus norvegicus) (P62483 whole entry, looked up): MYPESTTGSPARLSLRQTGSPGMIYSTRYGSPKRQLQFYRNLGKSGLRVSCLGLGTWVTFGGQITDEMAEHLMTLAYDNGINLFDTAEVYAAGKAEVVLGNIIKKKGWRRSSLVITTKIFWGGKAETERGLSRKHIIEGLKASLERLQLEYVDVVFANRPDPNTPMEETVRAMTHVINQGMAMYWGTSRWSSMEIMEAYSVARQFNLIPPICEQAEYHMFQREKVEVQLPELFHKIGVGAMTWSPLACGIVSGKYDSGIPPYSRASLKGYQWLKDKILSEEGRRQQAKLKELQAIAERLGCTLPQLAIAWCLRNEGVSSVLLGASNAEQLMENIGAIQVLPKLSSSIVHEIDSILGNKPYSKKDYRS
Sequence of Muscarinic acetylcholine receptor M4 (Homo sapiens) (P08173 whole entry, looked up): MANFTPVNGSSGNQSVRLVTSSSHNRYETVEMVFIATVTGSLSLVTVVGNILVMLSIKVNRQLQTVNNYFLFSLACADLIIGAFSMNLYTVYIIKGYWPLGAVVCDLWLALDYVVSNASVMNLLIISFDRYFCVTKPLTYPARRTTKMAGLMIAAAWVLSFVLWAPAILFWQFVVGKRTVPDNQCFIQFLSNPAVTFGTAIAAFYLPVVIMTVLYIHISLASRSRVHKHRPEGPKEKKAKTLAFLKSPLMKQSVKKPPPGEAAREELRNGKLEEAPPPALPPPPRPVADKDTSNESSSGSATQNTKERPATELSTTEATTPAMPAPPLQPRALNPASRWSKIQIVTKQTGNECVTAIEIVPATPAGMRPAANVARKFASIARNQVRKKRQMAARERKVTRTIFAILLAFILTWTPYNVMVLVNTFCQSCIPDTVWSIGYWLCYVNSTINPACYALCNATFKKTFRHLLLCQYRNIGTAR
Sequence of Dual specificity protein phosphatase 6 (Homo sapiens) (Q16828 whole entry, looked up): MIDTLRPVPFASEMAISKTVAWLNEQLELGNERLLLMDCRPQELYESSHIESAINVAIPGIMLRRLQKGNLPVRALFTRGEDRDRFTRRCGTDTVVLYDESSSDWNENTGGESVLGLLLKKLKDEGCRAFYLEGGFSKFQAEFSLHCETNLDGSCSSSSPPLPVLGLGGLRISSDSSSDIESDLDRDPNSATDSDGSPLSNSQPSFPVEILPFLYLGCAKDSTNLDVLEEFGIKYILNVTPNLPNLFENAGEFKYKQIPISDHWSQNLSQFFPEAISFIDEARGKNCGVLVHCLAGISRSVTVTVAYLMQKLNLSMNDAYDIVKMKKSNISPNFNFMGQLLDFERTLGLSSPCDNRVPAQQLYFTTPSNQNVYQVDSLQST

Take `CC(=O)N1CCc2cc(S(=O)(=O)NCCC(=O)NC3CCCc4ccccc43)ccc21` (configuration not stated): in test [1], the fluorescence slope was -0.388 (inactive). Moreover, the NADPH fluorescence slope in test [2] was -4e-05 (inactive). Moreover, in [3], the slope was 0.00543 (inactive). For the same molecule, in test [4], the outcome was inactive. In addition, the inhibition is -3.18% (inactive) in test [5] and -2.7% (inactive) in test [6].
In the case of `O=C(CN(Cc1ccco1)C(=O)CNS(=O)(=O)c1ccc(Cl)cc1)NCc1ccc(F)cc1`, in test [7], the inhibition of aggregation is -10.4% (inactive). Also, the values for the nuclei count in [7] and in test [8] were 97.5% and 159%, respectively. The values for the inhibition in test [8], in test [5] and in test [6] were -185% (inactive), 22.1% (inactive) and 27.5% (inactive), respectively. Further, the fluorescence slope was -0.567 (inactive) in test [1] and 0.00551 (inactive) in test [9]. In addition, in [2], the NADPH fluorescence slope is -6.4e-06 (inactive).
Regarding `CCOC(=O)C1CCCN(C(=O)c2cc3c(-c4cccc(OC)c4)nn(C)c3s2)C1` (configuration not stated), the fluorescence slope in [1] was -0.355 (inactive). Also, the NADPH fluorescence slope in test [2] is -3.7e-05 (inactive). In addition, the slope in [3] is 0.00666 (inactive). In addition, in [4], the call was inactive. Besides, the inhibition in test [5] was -33.2% (inactive); in [6], 39.4% (inactive).
In the case of `CCOC(=O)C1CCCN(c2cc(=O)n(Cc3ccc(F)cc3)c(=O)[nH]2)C1` (configuration not stated), the fluorescence slope in [1] is -0.387 (inactive); in test [9] it was 0.0077 (inactive). Also, in [2], the NADPH fluorescence slope was -1.6e-05 (inactive). Also, the inhibition in test [5] is 11.9% (inactive); in test [6] it was 19.7% (inactive).
As to `CN(C)CCOC(c1ccccc1)c1ccccc1` (tested in a mixture with another compound), the inhibition in test [8] is -105% (inactive); in [11] it was 13.3% (inactive); in test [5], 23.9% (inactive); in test [6], 33.9% (inactive). In test [8], the nuclei count amounted to 131%. Also, the z-score was 0.752 in test [10] (measured here: cell density z-score); 0.00544 in test [10] (measured here: nuclear c-Myc green intensity z-score); -0.839 in test [10] (measured here: nuclear pErk red intensity z-score, stronger effect = higher value). Further, in test [1], the fluorescence slope was -0.486 (inactive). In test [2], the NADPH fluorescence slope was -8.1e-06 (inactive). For the same molecule, the slope in test [3] was 0.00507 (inactive).
